# Shh pathway inh: blocks Sonic Hedgehog signaling | Shh-LIGHT2 Gli-luciferase reporter, 30 h | inhibition, % (no concentration beside the values) | 2.1% of 22,000 active | AID 2313;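 active = mean inhibition across valid replicates above about 65%, limit read from the data; inconclusive = mean under the limit, yet half or more replicates past it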;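 note: pathway switched on by Shh-conditioned medium diluted 1 in 25 in low serum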
# NOMO-1 viab: STK33 inhibitor candidate reducing NOMO-1 cell viability; NOMO-1 AML viability, CellTiter-Glo luminescence, 72 h; inhibition, % (test concentration not listed); 7.5% of 37,000 active; in the data active = inhibition above about 80%; inconclusive = no clear call, values can overlap the other calls
# MITF inhib: inhibitors of MITF; TRPM1 promoter luciferase, luminescence, 24 h; inhibition, % (test concentration not listed); 0.28% of 37,000 active; AID 2240; in the data active = inhibition above about 85%; inconclusive = no clear call, values can overlap the other calls; inactive = below about 68%;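 note: human melanocyte line stably carrying TRPM1 promoter luciferase reporter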
# The depositor's hits bear a star; u = inconclusive; x = not tested or not shown. Most compounds without a hit are left out; they make up all but 7.8% or so of the library.
SMILES,Shh pathway inh,NOMO-1 viab,MITF inhib
C[C@H]1CN([C@@H](C)CO)C(=O)c2cc(NC(=O)Cc3cn(C)c4ccccc34)ccc2O[C@@H]1CN(C)Cc1ccc2c(c1)OCO2,x,98*,11
CC(C)NC(=O)Nc1cccc2c1O[C@H](CN(C)Cc1ccc(Oc3ccccc3)cc1)[C@@H](C)CN([C@H](C)CO)C2=O,21,89*,37
Cn1c(SCC(=O)c2ccc(F)cc2)nnc1-c1ccc(NC(=O)c2ccccc2Br)cc1,x,23,-12
CN1C(=O)c2ccc(NC(=O)CCn3cnc4ccccc4c3=O)cc2C1=O,x,-11,-13
C[C@H]1CN([C@@H](C)CO)C(=O)c2cc(NC(=O)Nc3ccccc3)ccc2O[C@@H]1CN(C)Cc1ccc(Cl)c(Cl)c1,x,18,-2
C[C@H](CO)N1C[C@H](C)[C@@H](CN(C)S(=O)(=O)c2cccs2)Oc2ccc(NC(=O)Nc3ccc(C(F)(F)F)cc3)cc2C1=O,6,92*,23
C[C@H]1CN([C@@H](C)CO)C(=O)c2cc(NC(=O)NC3CCCCC3)ccc2O[C@H]1CN(C)Cc1ccc(C(=O)Nc2ccccc2N)cc1,x,59,4
C[C@@H]1CCCCO[C@@H](CN(C)Cc2ccc(Cl)c(Cl)c2)[C@@H](C)CN([C@H](C)CO)C(=O)c2cc(NC(=O)Nc3ccccc3)ccc2O1,-5,103*,15
C[C@H]1CN([C@@H](C)CO)C(=O)Cc2cc(NC(=O)Nc3ccccc3)ccc2O[C@@H]1CN(C)CC1CCCCC1,-25,101*,-3
O=C(Nc1cccc([N+](=O)[O-])c1)C1CCCN(S(=O)(=O)c2ccc(F)cc2)C1 (stereo unspecified),x,13,7
Cc1ccc(-n2c(C)nnc2SCC(=O)Nc2cccc(C)c2C)cc1,x,8,-3
COc1ccc(NC(=O)Nc2ccc3c(c2)C(=O)N([C@@H](C)CO)C[C@@H](C)[C@H](CN(C)Cc2ccc(Oc4ccccc4)cc2)O3)cc1,-14,-4,2
O=C(Nc1cccc2ccccc12)C12CC3CC(CC(C3)C1)C2,-42,24,-13
C[C@@H]1CCCCO[C@H](CN(C)C(=O)CCCN(C)C)[C@@H](C)CN([C@H](C)CO)C(=O)c2cc(NC(=O)CCC(F)(F)F)ccc2O1,77*,8,-4
Cc1cc(NC(=O)c2cc3nc(-c4cccs4)cc(C(F)(F)Cl)n3n2)n(-c2ccccc2)n1,x,u,36
O=C(Oc1ccccc1OC(=O)c1ccccc1)c1ccccc1,0,115*,11
CC(N=Cc1c(O)ccc2ccccc12)C12CC3CC(CC(C3)C1)C2 (stereo unspecified),u,101*,16
C[C@H]1CN([C@@H](C)CO)C(=O)Cc2cc(NC(=O)CCCCCC(=O)Nc3ccccc3N)ccc2O[C@H]1CN(C)Cc1ccc(Oc2ccccc2)cc1,x,140*,49
COc1ccc([N+](=O)[O-])cc1NC(=O)CN(c1ccc(Cl)c(Cl)c1)S(C)(=O)=O,x,-1,1
COc1ccc2c(c1)O[C@@H]1COc3cc(OC)c(OC)cc3[C@@H]1C2=O,32,52,110*
Cc1noc(C)c1S(=O)(=O)Nc1ccc2c(c1)C(=O)N([C@@H](C)CO)C[C@@H](C)[C@@H](CN(C)Cc1ccc(Oc3ccccc3)cc1)O2,29,102*,17
O=C(Nc1cccc(-c2nc3ccccc3c(=O)o2)c1)C1CCCCC1,-19,15,-4
COC(=O)COc1cccc(NC(=O)c2ccccc2Cl)c1,x,119*,11
CC1(C)Cc2c(sc(NC(=O)C(c3ccccc3)c3ccccc3)c2C#N)CO1,20,51,-5
CC(C)[C@@H]1CC[C@@H](C)C[C@H]1OC(=O)c1ccccc1,9,19,-3
CCn1c2ccccc2c2cc(NC(=O)CN3C(=O)c4ccccc4C3=O)ccc21,x,29,14
COc1ccc(CN(C)C[C@@H]2Oc3c(NC(=O)Nc4ccccc4)cccc3C(=O)N([C@@H](C)CO)C[C@H]2C)cc1,6,100*,22
Cc1cccc(NC(=O)/C=C/c2ccccc2)c1,-135,29,15
C[C@H](CO)N1C[C@H](C)[C@H](CN(C)Cc2ccc3c(c2)OCO3)Oc2c(NC(=O)Nc3ccc4c(c3)OCO4)cccc2C1=O,-54,u,-14
O=C(Nc1ccccc1C(=O)O)c1cccc(S(=O)(=O)Nc2cccc(C(F)(F)F)c2)c1,x,21,6

# Compound activity deposited in PubChem by Broad Institute.
